This is part of a sample that, as a whole, favours compounds with a hit. Of some 83,000 tested, about 20% had one in any assay.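 Step 1: grow cells in 96-well plates. Step 2: add test compound at a single concentration. Step 3: incubate 48 h. Step 4: record percent growth.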 Values without a mark were called inactive. Calls of active or inactive are those of the source. Rule for the calls: active = growth percent below 10; inactive = the rest.
Each compound was assayed on NCI-H23 lung (assay: NCI-60 one-dose screen, 48 h (100 = growth as untreated, 0 = no growth, -100 = all killed)). Details: 10 µM unless noted.

Row | SMILES | growth
1 | CC(=O)Nc1ccc2c(c1)Cc1c(F)cccc1-2 | 94.9%
2 | COc1ccc(-c2cncnc2N)cc1OC | 108%
3 | CN(C)c1ccc2cc(-c3ccc(Cl)c(Cl)c3)c(N)nc2c1 | 15.4%
4 | O=C(Nc1ccccn1)[C@H](O)[C@@H](O)C(=O)N1CCOCC1 | 106%
5 | O=C(NC(=S)Nc1ccc(-c2nc3ccccc3[nH]2)cc1)c1ccc2ccccc2c1 | 58.1%
6 | CCCCCCN(CCCCCC)CC(O)c1cccc2ccc(Cl)cc12 (centres undefined) | 38.8%
7 | Cc1ccc(S(=O)(=O)N(CC[C@@H]2C[C@H]2c2cc3ccccc3o2)C(=O)NC2CCCCC2)cc1 | 78.2%
8 | Clc1ccc2[nH]c3c(NCCCN4CCOCC4)ncnc3c2c1 | 76.8%
9 | Fc1ccc(Nc2ccc3cc(OCCCN4CCOCC4)ccc3n2)cc1F | 55.7%
10 | CNC(=O)NCC1OC(n2cnc3c(NC(=O)Nc4ccccc4)ncnc32)C2OC(C)(C)OC12 (centres undefined) | 87.3%
11 | CCN(CC)CCOC(=O)Nc1ccccc1Cl | 105%
12 | N=C(N)c1ccc(-c2ccc(-c3ccc(Cl)c(Cl)c3)o2)cc1 | 45.4%
13 | Cc1[nH]c(-c2nc3ccccc3[nH]2)c(C)c1C(=O)N1CCc2sccc2C1 | 91.2%
14 | CC(C)(C)c1ccc(C(=O)Nc2sc3c(c2C(N)=O)CCC(=O)C3)cc1 | -15% (active)
15 | Cc1nc(Nc2ccccn2)sc1C(=O)/C=C/c1ccc(Br)cc1 | 88.3%
16 | C/C(=N\NC(=O)Cn1c(-c2ccc(S(C)(=O)=O)cc2)nc2cc(Cl)ccc21)c1ccc(Cl)cc1 | 83%
17 | CCOC(=O)c1c(C)[nH]c(C(=O)CCC(=O)OC)c1C | 98.3%
18 | C=C1C(=O)O[C@H]2[C@H]1CC/C(COC(=O)NCc1ccc(Cn3c(=O)sn(CCCCl)c3=O)cc1)=C\CC[C@@]1(C)O[C@@H]21 | 70.8%
19 | COc1cc(C2C=C(c3cccc(NC(C)=O)c3)Nc3ncnn32)cc(OC)c1OC (centres undefined) | 29.8%
20 | O=C(Oc1ccc[nH]c1=O)c1cc([N+](=O)[O-])cc([N+](=O)[O-])c1 | 114%

Row | SMILES | growth
21 | COc1ccc(Oc2nc(Nc3ccc(N4CCOCC4)nc3)ncc2NC(=O)c2cc(OC)cc(OC)c2)cc1 | 97.9%
22 | COC(=O)c1ccc2oc(NC(=O)c3ccc(N4CCOCC4)c([N+](=O)[O-])c3)nc2c1 | 93%
23 | O=C1Nc2ccccc2/C1=N/N=C/c1ccc(OC2OC(CO)C(O)C(O)C2O)cc1 (centres undefined) | 102%
24 | C=CC(=O)Nc1cccc(C)c1Nc1cc(-c2cccnc2Cc2c(C)c(OC)cc(OC)c2C)ncn1 | 54.4%
25 | OC(COc1cccc2ccccc12)CN1CCN(c2ccccc2)CC1 (centres undefined) | 87.3%
26 | CC(=O)Nc1cccc(C2=CC(c3ccc(C)cc3)n3ncnc3N2)c1 (centres undefined) | 97.4%
27 | O=C(CC12CC3CC(CC(C3)C1)C2)NCCOCCOCCNC(=O)c1cc2c(o1)C(=O)c1ccccc1C2=O | -52.9% (active)
28 | N=C(N)c1ccc(-c2ccc(/C=C/c3ccccc3)s2)cc1 | 55.2%
29 | CNC1(C#N)CCN(Cc2ccccc2)CC1 | 97.6%
30 | O=C(/C=C/C12c3ccccc3C(c3ccccc31)C1C(=O)N(c3ccccc3)C(=O)C12)c1ccc(Cl)cc1 (centres undefined) | 17.2%
31 | CCNCCNc1cc(-c2ccc(Cl)cc2)c(C#N)c2nc3ccccc3n12 | 44.7%
32 | CN(C)c1ccc2cc(-c3ccccc3F)c(N)nc2c1 | 21.4%
33 | O=C1Nc2ccccc2/C1=N/N=C/c1c[nH]c2ccccc12 | 82%
34 | COc1ccc(/C=C(\C#N)n2nnc3ccccc32)cc1 | 15.1%
35 | N#Cc1c(Oc2ccc([N+](=O)[O-])cc2)nc2sc3cc(Cl)ccc3n2c1=N | 73.7%
36 | O=C(NCCOCCOCCOCCNC(=O)c1cc2c(o1)C(=O)c1ccccc1C2=O)NC12CC3CC(CC(C3)C1)C2 | -45.7% (active)
37 | O=C(Oc1ccc([N+](=O)[O-])cc1)c1ccc(CBr)cc1 | 98.5%
38 | CCn1c(Sc2nnc(NC(=O)CCN3CCCC3)s2)nc2c1c(=O)n(C)c(=O)n2C | 106%
39 | CC(=[N-])N1CCC[C@@H](Nc2c3ccccc3nc3ccccc23)C1.[Cl][Pt].[NH-]CCC[NH-] | -2.65% (active)
